Source: PubChem BioAssay AID1241 (SRMLSC, 2008)
About 840 (70%) of roughly 1,200 compounds were called active. So high a share suggests a set chosen from earlier hits. These entries were drawn from the full list. Measured potencies and affinities stand elsewhere. A number with no mark means an inactive call. The rule behind the calls is not given here.

Assay: NF-kB promoter reporter activators, neuronal cells, dose response, cell-based, SH-SY5Y, luciferase (AID 1241)
Conditions: series mostly up to 30 µM; fold induction over control: at the top concentration

| SMILES | fold induction over control |
| --- | --- |
| CNc1oc(/C=C/c2ccccc2)nc1C#N | 8.72 |
| C(=C\c1nc(-c2ccccc2)no1)/c1ccccc1 | 14.1 |
| CCc1ccc(-c2nn(-c3ccccc3)cc2CSC(=N)N)cc1 | 5.16 [at 7.5 µM] |
| O=C(Nc1ccc2c(c1)OCCO2)c1cccs1 | 9.77 |
| Cc1ccccc1-c1noc(-c2ccccc2F)n1 | 12.3 |
| Cc1cccc(-c2noc(-c3ccc(Cl)cc3[N+](=O)[O-])n2)c1 | 13.6 |
| COc1ccc(-c2cc(=O)c3cc(C)ccc3[nH]2)cc1 | 7.13 |
| CCOC(=O)c1sc(-c2ccc(OC)cc2)cc1N | 15.4 |
| Nc1nc(-c2ccc3c(c2)CCCC3)cs1 | 13.8 |
| N#CC(=C1CCCC1)c1nc(-c2ccccc2)cs1 | 9.56 |
| O=c1oc2cc(Br)ccc2n1CSC1=NCCS1 | 9.98 |
| CCCCOC(=O)Nc1ccc2c(C)cc(=O)oc2c1 | 9.2 |
| O=C(Nc1ccc(Cl)cc1)c1ccc(Br)cc1F | 12.2 |
| Cc1ccc(C(=O)Nc2ccc3c(c2)nc2n3CCSC2)cc1 | 10.4 |
| CN1C(=O)/C(=C\C=C2/CCCN2C)N(C)C1=S | 2.4 |
| Nc1nonc1-c1noc(COc2ccccc2Cl)n1 | 15.9 |
| COc1ccc(C(=O)NNC(=S)Nc2ccccc2)cc1 | 10.9 |
| Cc1cccc(Nc2nc3c(s2)CCCC3)c1 | 11.4 |

| SMILES | fold induction over control |
| --- | --- |
| Oc1ccccc1CNc1ccc(Br)cn1 | 6.26 |
| COc1ccccc1CNc1ccc(CNc2ncn[nH]2)cc1 | 1.24 |
| O=C(NCCCn1ccnc1)c1cc(-c2ccccc2)on1 | 12.3 |
| O=C(NCCCN1CCOCC1)c1cc(-c2cccs2)on1 | 8.03 |
| Cc1csc2nc(CSc3ccc(Cl)cc3)cn12 | 10.2 |
| O=C(Cc1cn2ccsc2n1)OCc1ccccc1 | 2.43 |
| CCOc1cccc2cc(-c3csc(NC(=O)CCC(=O)NCCCN4CCC(C)CC4)n3)c(=O)oc12 | 13.6 |
| Cc1ccc(Nc2ncnc3c2oc2ccccc23)cc1 | 8.79 |
| Cc1ccc(N2C(=O)C(NC(=O)c3ccccc3)(C(F)(F)F)C3=C2CC(C)(C)CC3=O)cc1 (stereo unspecified) | 1 |
| COCCn1nnnc1C(CC(C)C)N1CCN(c2cccc(OC)c2)CC1 (stereo unspecified) | 1.05 |
| CC(C)(C)NC(=O)C[n+]1ccc(C(N)=O)cc1 | 1.06 |
| O=C(NCC1CCCO1)c1cc(-c2ccccc2)on1 (stereo unspecified) | 15.9 |
| COc1ccc2c(c1)CCc1c(C(=O)NCC(C)C)noc1-2 | 10.1 |
| Cc1ccc(N=C/C(C(=O)C(F)(F)F)=C(\O)c2ccco2)cc1Cl | 9.74 |
| CC(/C=N/NC(=O)c1cccs1)=C\c1ccco1 | 9.89 |
| C/C(=N\NC(=O)c1ccoc1C)c1cccnc1 | 1.54 |
| CC(=O)CSc1ncnc2c1cnn2-c1ccccc1 | 9.44 |
| O=[N+]([O-])c1ccc(F)cc1OCc1nc(-c2cccs2)no1 | 7.67 |
